The compounds below were run against Glucose transporter (Leishmania mexicana) (UniProt O61059) (assay: ST_JUDE_LEISH: Cytotoxicity at 2uM final concentration against transgenic Leishmania Mexicana promastigotes LmGT2 that are glucose transport deficient and complemented with the L. Mexicana glucose transporter 2. Activity is measured by DNA content using SYBR green in vitro).
Assay type: functional

Row | Compound | inhibition [%]
1 | Nc1c2c(nc3ccc(NC(=O)c4ccccc4)cc13)CCCC2 | 4.86
2 | O=C(NC1CCN(c2ccnc(Nc3ccc(F)cc3)n2)C1)c1cc2ccccc2s1 (stereo unspecified) | 1.27
3 | CN1CCC(NCc2ccc(-c3ccc(S(=O)(=O)NC4CCC4)s3)cc2)CC1 | 0.74
4 | CCCNC(=O)C1Cc2c([nH]c3cc(Br)ccc23)C2(CCN(CCc3ccccc3)CC2)N1 (stereo unspecified) | 1.75
5 | CCCCNC(=O)[C@H](Cc1ccccc1)NC(=O)c1ccc(O)c(-c2ccc(Cl)c(Cl)c2)c1 | 3.71
6 | CC(=O)c1ccc(-c2ccccc2)s1 | 1.61
7 | COc1ccc(CCN(C)CCCOc2ccc(NC(=O)c3cccc4c(=O)c5ccccc5[nH]c34)cc2)cc1OC | 1.73
8 | CC1(C)N=C(N)N=C(N)N1OCCCc1ccccc1 | 2.65
9 | CC(C)NCc1cccc(-c2ccc(NC(=O)c3ccc(F)cc3)cc2)c1 | -0.76
10 | Cc1ccc2c(Cl)c(C(=O)N3CCCc4ccccc43)sc2c1 | 3.16
11 | CC(C)c1ccc(Cn2cc(-c3ccncc3)c3cc(OCc4ccccc4)ccc32)cc1 | 2.49
12 | O=C(NCCc1ccc(Cl)c(Cl)c1)C1CCCN(C(=O)c2ccc(O)c(-c3ccc(Cl)c(Cl)c3)c2)C1 (stereo unspecified) | 4.3
13 | Nc1cccc(CNCc2cccc(-c3cccc(-c4nc5cc(F)ccc5[nH]4)c3)c2)c1 | -0.66
14 | CN1CCN(c2nsc3ccc(-c4ccc(NC(=O)Nc5cc(C(F)(F)F)ccc5F)cc4)cc23)CC1 | 2.12
15 | COc1ccc(CNCCCCCCCNCc2ccc(Cl)c(Cl)c2)cc1Cl | 2.7
16 | CC(C)COc1ccc(Cl)cc1Cc1nc(-c2nc3ccc(CN4CCCC4)cc3[nH]2)co1 | 3.07
